Source: PubChem BioAssay (EPA / NIEHS)
Activity calls are given as the source filed them. The calls were made as follows: active = hit-call score of the fitted dose curve at least 0.9, where 1 is the maximum; inactive = score below 0.9.

How the values were obtained:
Conditions in all cases: mRNA level, 48 h; actives raise or lower the signal
[1] = read-out: Intercellular Adhesion Molecule 1 (ICAM1), ICAM1 (gene 3383); test: LTEA_HepaRG_ICAM1: Life Technologies and Expression Analysis (LTEA) Assay for Intercellular Adhesion Molecule 1 (ICAM1) using HepaRG (AID 2283507)
How it was run: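 ICAM1 transcript levels measured by qRT-PCR, normalized to three housekeeping genes (ACTB, GAPDH, POLR2A), after 48 h chemical exposure of HepaRG cells. Duplicate eight-point half-log series from 100 uM in 0.5% DMSO; gain or loss fitted against vehicle.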

[2] = read-out: Insulin-like growth factor-binding protein 1 (IGFBP1), IGFBP1 (gene 3484); test: LTEA_HepaRG_IGFBP1: Life Technologies and Expression Analysis (LTEA) Assay for Insulin-like growth factor-binding protein 1 (IGFBP1) using HepaRG (AID 2283508)
How it was run: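 Read-out is qRT-PCR transcript level normalized to three housekeeping genes, fitted in both directions against 0.5% DMSO. Differentiated HepaRG cells received eight half-log concentrations (top 100 uM) in duplicate for 48 h in serum-free induction medium.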

[3] = read-out: Interleukin 6 (IL6), IL6 (gene 3569); test: LTEA_HepaRG_IL6: Life Technologies and Expression Analysis (LTEA) Assay for Interleukin 6 (IL6) using HepaRG (AID 2283509)
How it was run: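 qRT-PCR read-out of IL6 transcript, normalized to three housekeeping genes, after 48 h chemical exposure of HepaRG cells; 8-point half-log series, top 100 uM, 0.5% DMSO vehicle. Bidirectional curve fitting against DMSO baseline.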

[4] = read-out: Interleukin 6 Receptor (IL6R), IL6R (gene 3570); test: LTEA_HepaRG_IL6R: Life Technologies and Expression Analysis (LTEA) Assay for Interleukin 6 Receptor (IL6R) using HepaRG (AID 2283510)
How it was run: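 HepaRG, 48 h exposure, 8-pt half-log series, top 100 uM, 0.5% DMSO vehicle, duplicates. Read-out: TaqMan qRT-PCR of IL6R transcript, housekeeping-gene normalized. Gain or loss fitted relative to DMSO baseline.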

[5] = read-out: Potassium channel subfamily K member 1 (KCNK1), KCNK1 (gene 3775); test: LTEA_HepaRG_KCNK1: Life Technologies and Expression Analysis (LTEA) Assay for Potassium channel subfamily K member 1 (KCNK1) using HepaRG (AID 2283511)
How it was run: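 HepaRG, 48 h exposure, 8-pt half-log series top 100 uM, 0.5% DMSO vehicle, duplicates. Readout: KCNK1 transcript by qRT-PCR (Fluidigm array), housekeeping-normalized; bidirectional curve fit relative to DMSO baseline.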

[6] = read-out: Keratin 19 (KRT19), KRT19 (gene 3880); test: LTEA_HepaRG_KRT19: Life Technologies and Expression Analysis (LTEA) Assay for Keratin 19 (KRT19) using HepaRG (AID 2283512)
How it was run: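 KRT19 transcript measured by TaqMan qRT-PCR, referenced to three housekeeping genes, after HepaRG cells received test chemicals for 48 h. Eight half-log concentrations, top 100 uM, 0.5% DMSO vehicle; increases and decreases both fitted.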

[7] = read-out: JUN Transcription Factor, JUN (gene 3725); test: LTEA_HepaRG_JUN: Life Technologies and Expression Analysis (LTEA) Assay for JUN Transcription Factor using HepaRG (AID 2283513)
How it was run: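 HepaRG, 48 h exposure, 8-pt half-log series top 100 uM, 0.5% DMSO, duplicate. JUN mRNA by qRT-PCR (Fluidigm), housekeeping-normalized (ACTB/GAPDH/POLR2A); bidirectional curve fit vs DMSO baseline.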

[8] = read-out: Lipase C (LIPC), LIPC (gene 3990); test: LTEA_HepaRG_LIPC: Life Technologies and Expression Analysis (LTEA) Assay for Lipase C (LIPC) using HepaRG (AID 2283514)
How it was run: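 HepaRG, 48 h exposure, 8-pt half-log series from 100 uM in 0.5% DMSO, duplicates. Readout: LIPC mRNA by Fluidigm qRT-PCR, housekeeping-normalized (ACTB/GAPDH/POLR2A). Gain or loss fitted bidirectionally against DMSO baseline.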

[9] = read-out: MicroRNA 122 (MIR122), gene 406906; test: LTEA_HepaRG_MIR122: Life Technologies and Expression Analysis (LTEA) Assay for MicroRNA 122 (MIR122) using HepaRG (AID 2283516); also: the transcript read is the microRNA miR-122
How it was run: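 qRT-PCR read-out (TaqMan, Fluidigm array), normalized to three housekeeping genes; HepaRG cells dosed 48 h at 8 concentrations up to 100 uM in 0.5% DMSO, duplicate; gain or loss fitted against DMSO baseline.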

[10] = read-out: matrix metalloproteinase-10 (MMP10), MMP10 (gene 4319); test: LTEA_HepaRG_MMP10: Life Technologies and Expression Analysis (LTEA) Assay for matrix metalloproteinase-10 (MMP10) using HepaRG (AID 2283517)
How it was run: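 Transcript levels come from Fluidigm qRT-PCR normalized to three housekeeping genes, with curves fitted bidirectionally against 0.5% DMSO. Human HepaRG cells were dosed for 48 hours at concentrations up to 100 uM.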

[11] = read-out: matrix metalloproteinase-3 (MMP3), MMP3 (gene 4314); test: LTEA_HepaRG_MMP3: Life Technologies and Expression Analysis (LTEA) Assay for matrix metalloproteinase-3 (MMP3) using HepaRG (AID 2283519)
How it was run: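 qRT-PCR read-out of MMP3 mRNA (normalised to three housekeeping genes) in HepaRG liver cells after 48 h chemical exposure; 8-point half-log series, top 100 uM, 0.5% DMSO vehicle. Bidirectional curve fitting against DMSO baseline.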

[12] = read-out: Paternally Expressed 10 (PEG10), PEG10 (gene 23089); test: LTEA_HepaRG_PEG10: Life Technologies and Expression Analysis (LTEA) Assay for Paternally Expressed 10 (PEG10) using HepaRG (AID 2283520);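 as to AC50: PEG10 transcript by qRT-PCR normalised to ACTB GAPDH and POLR2A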
How it was run: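 qRT-PCR read-out: PEG10 mRNA normalised to three housekeeping genes, fitted bidirectionally against 0.5% DMSO vehicle. HepaRG cells received test chemicals for 48 h in serum-free induction medium, 8 points, top 100 uM, half-log steps.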

[13] = read-out: Protein phosphatase 2A (PPP2R4), PTPA (gene 5524); test: LTEA_HepaRG_PPP2R4: Life Technologies and Expression Analysis (LTEA) Assay for Protein phosphatase 2A (PPP2R4) using HepaRG (AID 2283522)
How it was run: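 HepaRG, 48 h exposure, 8-pt half-log series from 100 uM, 0.5% DMSO vehicle, duplicates. Readout: PPP2R4 mRNA, Fluidigm qRT-PCR, housekeeping-normalized. Bidirectional curve fit vs DMSO baseline.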

[14] = read-out: Phosphatase and tensin (PTEN), PTEN (gene 5728); test: LTEA_HepaRG_PTEN: Life Technologies and Expression Analysis (LTEA) Assay for Phosphatase and tensin (PTEN) using HepaRG (AID 2283523)
How it was run: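 HepaRG, 48 h exposure, 8-pt half-log series from 100 uM top, 0.5% DMSO vehicle, duplicates. Readout: Fluidigm qRT-PCR of PTEN transcript; housekeeping normalization (ACTB, GAPDH, POLR2A). Gain or loss fitted relative to DMSO baseline.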

[15] = read-out: solute carrier (SLC22A1), SLC22A1 (gene 6580); test: LTEA_HepaRG_SLC22A1: Life Technologies and Expression Analysis (LTEA) Assay for solute carrier (SLC22A1) using HepaRG (AID 2283524)
How it was run: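 qRT-PCR readout (TaqMan, Fluidigm arrays) of SLC22A1 transcript, normalized to three housekeeping genes; bidirectional curve fit relative to 0.5% DMSO vehicle. Differentiated human HepaRG cells, 48 h chemical exposure, top concentration 100 uM, half-log steps, eight points.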

[16] = read-out: Pyruvate Dehydrogenase Kinase 4 (PDK4), PDK4 (gene 5166); test: LTEA_HepaRG_PDK4: Life Technologies and Expression Analysis (LTEA) Assay for Pyruvate Dehydrogenase Kinase 4 (PDK4) using HepaRG (AID 2283525)
How it was run: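 HepaRG (human liver line), 48 h chemical exposure, 8-pt half-log CRC top 100 uM, 0.5% DMSO vehicle, duplicates. Readout: TaqMan qRT-PCR of PDK4 mRNA, housekeeping-normalized; gain/loss fit relative to DMSO baseline.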

[17] = read-out: NAD(P)H dehydrogenase [quinone] 1 (NQO1), NQO1 (gene 1728); test: LTEA_HepaRG_NQO1: Life Technologies and Expression Analysis (LTEA) Assay for NAD(P)H dehydrogenase [quinone] 1 (NQO1) using HepaRG (AID 2283526)
How it was run: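 qRT-PCR read-out (Fluidigm TaqMan), normalized to three housekeeping genes, after 48 h chemical exposure of HepaRG cells. Concentrations: eight points, top 100 uM, half-log steps, 0.5% DMSO vehicle. Gain or loss of signal fitted relative to DMSO.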

[18] = read-out: Lipoprotein lipase (LPL), LPL (gene 4023); test: LTEA_HepaRG_LPL: Life Technologies and Expression Analysis (LTEA) Assay for Lipoprotein lipase (LPL) using HepaRG (AID 2283515)
How it was run: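 HepaRG, 48 h exposure, 8-pt half-log dilutions from 100 uM, 0.5% DMSO vehicle, duplicates; qRT-PCR (Fluidigm array) of LPL mRNA vs housekeeping genes; bidirectional curve fit relative to DMSO baseline.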

[19] = read-out: Nuclear factor NF-kappa-B p105 subunit (Homo sapiens) (UniProt P19838); test: LTEA_HepaRG_NFKB1: Life Technologies and Expression Analysis (LTEA) Assay for Nuclear Factor Kappa B Subunit 1 (NFKB1) using HepaRG (AID 2283521)
How it was run: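 Differentiated human HepaRG cells were exposed for 48 h in serum-free induction medium to eight concentrations (top 100 uM, half-log steps, 0.5% DMSO), in duplicate. NFKB1 mRNA was measured by TaqMan qRT-PCR, normalized to ACTB/GAPDH/POLR2A, and fitted bidirectionally against DMSO.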

[20] = read-out: MYC, MYC (gene 4609); test: LTEA_HepaRG_MYC: Life Technologies and Expression Analysis (LTEA) Assay for MYC using HepaRG (AID 2283518)
How it was run: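 MYC transcript changes, up or down relative to 0.5% DMSO, from TaqMan qRT-PCR normalized to three housekeeping genes. Human HepaRG cultures received chemicals for 48 h at eight half-log concentrations up to 100 uM, in duplicate.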

Measured: AC50

Nuclear factor NF-kappa-B p105 subunit (Homo sapiens), sequence (P19838 whole entry, looked up): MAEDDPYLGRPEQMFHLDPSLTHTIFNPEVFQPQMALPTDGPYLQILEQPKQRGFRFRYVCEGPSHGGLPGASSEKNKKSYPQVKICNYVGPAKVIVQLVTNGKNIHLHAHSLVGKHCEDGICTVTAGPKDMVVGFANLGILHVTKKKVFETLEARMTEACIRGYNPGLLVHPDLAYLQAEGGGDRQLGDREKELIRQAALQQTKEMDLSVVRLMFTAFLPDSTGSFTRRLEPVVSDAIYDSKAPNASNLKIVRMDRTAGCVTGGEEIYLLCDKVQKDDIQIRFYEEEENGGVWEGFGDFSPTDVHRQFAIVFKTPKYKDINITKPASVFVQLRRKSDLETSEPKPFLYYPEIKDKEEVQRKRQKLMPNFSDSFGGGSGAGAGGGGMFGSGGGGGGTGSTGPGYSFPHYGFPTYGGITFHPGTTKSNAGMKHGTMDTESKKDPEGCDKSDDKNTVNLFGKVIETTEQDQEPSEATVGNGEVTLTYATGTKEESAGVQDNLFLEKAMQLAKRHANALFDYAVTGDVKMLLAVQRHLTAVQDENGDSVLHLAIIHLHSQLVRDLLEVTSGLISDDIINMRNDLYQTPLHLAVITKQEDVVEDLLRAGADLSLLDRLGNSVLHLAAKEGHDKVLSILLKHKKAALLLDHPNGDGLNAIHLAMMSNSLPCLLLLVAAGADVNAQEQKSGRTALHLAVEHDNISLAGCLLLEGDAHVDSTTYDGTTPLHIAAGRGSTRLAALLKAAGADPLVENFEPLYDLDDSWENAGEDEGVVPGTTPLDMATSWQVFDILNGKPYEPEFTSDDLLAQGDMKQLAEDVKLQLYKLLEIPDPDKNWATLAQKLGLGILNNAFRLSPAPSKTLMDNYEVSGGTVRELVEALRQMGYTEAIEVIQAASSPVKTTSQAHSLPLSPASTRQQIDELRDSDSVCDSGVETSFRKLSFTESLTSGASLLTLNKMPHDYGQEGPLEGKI

Cc1cc(C)c(O)c(C)c1
not listed: [18] | [19] | [20]
inactive: all other assays above

CCOC(=O)CC(O)(CC(=O)OCC)C(=O)OCC
not listed: [7] | [12] | [20]
inactive: all other assays above

NC(=O)N1C(=O)C(C(=O)c2cc(Cl)cs2)c2cc(F)c(Cl)cc21 (centres undefined)
active: [1] 19.9 µM | [2] 16 µM | [3] 31.7 µM | [4] 30.9 µM | [5] 29.1 µM | [6] 13.2 µM | [8] 21.2 µM | [9] 26.4 µM | [10] 34.9 µM | [11] 50 µM | [12] 20.8 µM | [13] 13.9 µM | [14] 50 µM | [15] 16.1 µM | [16] 27.8 µM | [17] 13.3 µM

CC1=C(/C=C/C(C)=C/C=C/C(C)=C/C(=O)O)C(C)(C)CCC1
active: [5] 10.2 µM | [11] 18 µM | [12] 9 µM | [15] 22.9 µM | [16] 33.8 µM | [17] 11 µM
not listed: [1] | [4] | [6] | [18] | [20]
inactive: all other assays above

CCCCCCCCCCCCc1ccccc1S(=O)(=O)O
active: [1] 82.1 µM | [2] 76.8 µM | [3] 79.6 µM | [8] 72 µM | [18] 11.7 µM | [9] 80.6 µM | [10] 82.8 µM | [11] 26.9 µM | [13] 21.2 µM | [14] 12 µM | [15] 93.2 µM | [16] 10.8 µM
inactive: [5] | [6] | [19] | [17]

CCCCOCCO
not listed: [4] | [7] | [20]
inactive: all other assays above

O=C(OCCOCCOC(=O)c1ccccc1)c1ccccc1
not listed: [4] | [7] | [12] | [18]
inactive: all other assays above
